High-throughput results (PubChem)
Shown are actives, neighbours in structure and some others; about 6.4% of the full set was active somewhere.
VP16 counter: counter-screen for ROR gamma inhibitors: Gal4-VP16 reporter. Drosophila S2 Gal4-VP16 UAS-luciferase, luminescence, 20 h. Potency, µM (titrated, usually from 53.6 µM), inactives show at the highest dose activity, negative = inhibition, hits mostly inhibitors. actives 3.5% (n = 310,000);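 also: Gal4-VP16 expression switched on by copper sulfate through the metallothionein promoter; nearly all actives have a fitted effect of over 50% in size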
KinaseGlo FLuc: counter-screen: inhibitors of Kinase-Glo firefly luciferase | Q27757 | Kinase-Glo luciferase, ATP luminescence, 8 min | Potency, µM (titrated, usually from 38.3 µM), without a hit: at the highest dose activity change, negative = inhibition, usual class: inhibitors | actives 0.28% (n = 200,000) | AID 1379; also: nearly all actives have a fitted effect of over 60% in size
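Luminescence was the read-out, taken after 8-minute incubation at ambient temperature. Luciferase turned over luciferin with 10 uM ATP in imidazole pH 7.2 buffer containing KCl, MgCl2, Tween 20 and BSA.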
RORg inh: inhibitors of mouse ROR gamma transcriptional activity | AID 2551 | Potency, µM (top dose mostly 53.6 µM), for inactives: at the highest dose activity change, negative = inhibition, usual class: inhibitors | Drosophila S2 Gal4-RORgamma UAS-luciferase reporter, 20 h | actives 5.4% (n = 310,000); also: nearly all actives have a fitted effect of over 60% in size
Target sequence (P51450 whole entry, looked up, the tested form may be a part): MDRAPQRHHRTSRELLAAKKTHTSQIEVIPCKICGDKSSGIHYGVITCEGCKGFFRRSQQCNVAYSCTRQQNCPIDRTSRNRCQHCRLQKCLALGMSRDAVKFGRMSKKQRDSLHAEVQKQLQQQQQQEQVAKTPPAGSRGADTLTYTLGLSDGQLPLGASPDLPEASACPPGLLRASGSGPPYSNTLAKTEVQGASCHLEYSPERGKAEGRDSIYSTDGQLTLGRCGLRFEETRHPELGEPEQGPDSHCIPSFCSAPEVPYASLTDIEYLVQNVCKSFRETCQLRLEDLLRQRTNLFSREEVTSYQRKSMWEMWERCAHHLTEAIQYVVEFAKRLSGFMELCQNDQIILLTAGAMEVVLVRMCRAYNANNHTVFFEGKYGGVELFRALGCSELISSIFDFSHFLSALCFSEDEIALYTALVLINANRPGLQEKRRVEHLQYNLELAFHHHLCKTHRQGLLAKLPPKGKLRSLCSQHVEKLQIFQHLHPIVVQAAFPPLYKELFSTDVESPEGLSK
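Luciferase reporter read in Schneider cells carrying Gal4-RORγ (mouse) and UAS-Photinus luciferase; cells given compound 1 h before 700 uM copper sulfate induction, then incubated 20 h at ambient temperature.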
The depositor's hits bear a star; u = inconclusive; x = no result given; [ ] = dose if it differs, or a comment. Calls follow the shape of the dose curve; as a rule, active = well fitted curve in the direction sought with a large enough effect; inconclusive = small, poorly fitted or top-dose-only effect, or another doubt; inactive = no such curve, though single readings can be large; an effect the other way counts as inactive or inconclusive. % is scaled to controls: 0 for no effect and ±100 for the full control effect; potency is read from the fitted curve at half-maximal effect.

SMILES | VP16 counter | KinaseGlo FLuc | RORg inh
Cn1nc(C(=O)Nc2cccc(C(F)(F)F)c2)c2ccccc2c1=O | -11% | -1% | 22%
Cc1cccc(C(=O)N[C@H](C(=O)NCCc2ccc(Cl)cc2)C(C)C)c1 | 18% | x | 23%
CC(C)CC(=O)N1CCC(N(CCc2ccccc2)Cc2ccccc2)CC1 | 3% | x | 41%
CC1=C/C(=N\OS(=O)(=O)c2ccccc2)C(C(C)C)=CC1=O | 0.79µM* | -2% | 2.8µM*
O=C(O)c1cccc(Nc2cc(Cl)c3nonc3c2[N+](=O)[O-])c1 | 5% | -1% | u
CC(=O)c1ccc(-c2ccc(C3C4C=CCCC4(C)C(=O)N3Cc3ccccc3)c(F)c2)cc1 (centres undefined) | -9% | x | 45%
Cc1ccc2nsnc2c1S(=O)(=O)Nc1cccc2cccnc12 | 0.63µM* | x | 1.1µM*
CCOc1ccccc1NC(=O)NNS(=O)(=O)c1cc(C)ccc1C | -1% | x | -4%
CCN(C(=O)c1cnc(NC(C)C)cc1C(F)(F)F)c1ccc(Cl)cc1Cl | 11% | x | -1%
O=C1C(Cl)=C(NCCCO)C(=O)c2ccccc21 | u | -7% | 11µM*
O=C1CC(=O)N(Cc2ccco2)C(=S)N1 | 2% | 11% | 12%
COc1ccc(N2CCN(C(=O)[C@H](Cc3c[nH]c4ccccc34)NC(C)=O)CC2)cc1 | 2% | 3% | -8%
COc1ccc(C2=NNC(c3cc(Cl)cc4c3OCOC4)C2)c(O)c1 (centres undefined) | -3% | 0% | -6%
CCOCC(=O)Nc1nc2ccc(C)cc2s1 | -29% | -8% | -39%
COc1ccc(C(=O)Nn2c(C)nc3ccccc3c2=O)cc1 | 2% | x | 15%
CCc1cccc(CC)c1N(COC)C(=O)Cn1cnc2ccccc21 | 15% | x | 10µM*
C[C@@H](c1ccccc1)N1C(=O)[C@H]2[C@@H]3[C@H](O)[C@H](O)CC(=O)[C@H]3CC[C@H]2C1=O | -4%[10 µM] | x | 11%[10 µM]
Cc1cc(Nc2ccc(Br)cc2F)n2nc(C)nc2n1 | 7.9µM* | 0% | 3.2µM*
CCc1ccc(N(C(=O)CCC(=O)Nc2cc(C)on2)C(C(=O)NC(C)(C)C)c2ccc(OC)cc2)cc1 (centres undefined) | 3% | x | 22%
COc1ccc2c(CCNC(N)=S)c[nH]c2c1 | -2% | x | -27%
COCC(C)NS(=O)(=O)c1ccc(NC(=O)c2ccccn2)cc1 (centres undefined) | -1% | x | 29%
COCc1nc2ccccc2n1Cc1cccc(C)c1 | 2% | -1% | 13µM*
C=CCNC(=S)NNC(=O)c1ccncc1 | -25% | 1% | 10µM*
Cc1ccc(NC(=O)C2CCCO2)cc1[N+](=O)[O-] (centres undefined) | u | 0% | 10%
COc1ccc(CNc2oc(COc3ccc(Cl)cc3)nc2C#N)cc1 | -4% | -2% | u
SMILES | VP16 counter | KinaseGlo FLuc | RORg inh
COc1ccc(/C=N/NC(=O)c2ccc3c(c2)OCO3)cc1 | -8% | x | -9%
Cc1cc(N2CCCC2=O)cc(C)c1S(=O)(=O)NCCOc1ccccc1 | -7% | -2% | 15%
O=C(NCc1cccnc1)c1cc(S(=O)(=O)N2CCCC2)c(Cl)cc1Cl | 21% | x | 23%
CCN(CC)CCCNC(=O)CN1N=C(c2ccc(OC)cc2)CCC1=O | -1% | x | 13%
NS(=O)(=O)c1ccc(NC2=CC(c3ccc([N+](=O)[O-])cc3)N(c3ccc(S(N)(=O)=O)cc3)C2=O)cc1 (centres undefined) | 10% | x | u
O=C(NC(=S)Nc1ccc(Cl)cn1)C(c1ccccc1)c1ccccc1 | 4µM* | -3% | 4µM*
S=C1NCN(Cc2ccco2)CN1c1cccc2ccccc12 | u | x | 5µM*
COc1ccccc1N(CC(=O)NCc1ccco1)C(=O)CCC(=O)Nc1ccccn1 | 19% | x | 35%
COc1ccc(C2=Nn3c(nnc3-c3ccc(OC)c(OC)c3)SC2)c(OC)c1 | -2% | x | 12%
Cc1nn(C)cc1/C=N/NC(=O)Cn1nnc(N)n1 | -4% | x | 4%
Cc1cccc(N2C(=O)CC(Sc3ncn[nH]3)C2=O)c1 (centres undefined) | -11%[10 µM] | -3% | 13µM*
Cc1cc(OCC(=O)Nc2sc3c(c2C#N)CC(C)(C)NC3(C)C)c(C(C)C)cc1Cl | -26% | x | -37%
COCCNC(=O)C1(C(F)(F)F)CC(CCCO)CCCO1 (centres undefined) | -4% | x | -9%
CC(C)c1ccccc1NC(=S)NCc1ccncc1 | -7% | -5% | -35%
CN(C)S(=O)(=O)c1ccc(C(=O)Nc2ccccn2)cc1 | -2% | -2% | -2%
O=C(NNC(=S)NCc1ccccc1)c1cccnc1 | -5% | x | -21%
COc1cc(C(O)c2nc3ccccc3s2)cc(OC)c1OC (centres undefined) | 10µM* | x | u
Fc1ccc(CCNC(=S)Nc2ccc(F)c(Cl)c2)cc1 | u | 5% | 7.1µM*
Cc1ccc(N=Cc2cc(Cc3ccccc3Cl)cc([N+](=O)[O-])c2O)c(O)c1 | 4.5µM* | -9% | 6.3µM*
C=CCNC(=S)Nc1ccc(F)cc1F | -2% | -2% | -40%
Cc1ccc(CNC(=S)N2CCOCC2)cc1 | -10% | 2% | -17%
CCOC(=O)c1cnc(-n2nc(C)cc2C)nc1N(CC)CC | 4.5µM* | 3% | 1µM*
O=C(Nc1ccc(Cl)c([N+](=O)[O-])c1)c1ccc(NCCCN2CCOCC2)c([N+](=O)[O-])c1 | u | 1% | 5µM*
C=CCC(C)(O)c1cccs1 (centres undefined) | -3% | 1% | 1%
COc1ccccc1C(=O)NNC(=S)NC(=O)c1sc2ccccc2c1Cl | 13µM* | -4% | 13µM*
SMILES | VP16 counter | KinaseGlo FLuc | RORg inh
O=C(c1ccc2nccnc2c1)N1CCCC(N2CCN(c3ccc(F)cc3)CC2)C1 (centres undefined) | -4% | x | 9%
Cc1cc(C(=O)N/N=C/c2cc(Cl)cc([N+](=O)[O-])c2O)c2ccccc2n1 | 11µM* | -2% | 1.6µM*
O=C(CNc1ccc2ccccc2c1)NNC1=NCCC1 | 4µM* | -1% | 2.8µM*
COc1ccc(/C=C/CN2CCC(CO)(Cc3ccccc3Cl)CC2)cc1 | -14% | -7% | -3%
CN(C)S(=O)(=O)c1cccc(NC(=S)N/N=C/C(c2ccccc2)c2ccccc2)c1 | 5µM* | -1% | 3.5µM*
CCNc1nc(NCC)nc(N(C)/N=C/c2ccco2)n1 | 20µM* | x | 3.5µM*
O=C(N/N=C/c1c[nH]c2ccc(Br)cc12)C1CC1 | -7% | x | 17%
CC(=O)Nc1cc(-c2ccccc2)ccc1O | u | -2% | 15%
Oc1ccc2ccccc2c1CNc1ccccn1 | -4% | x | 4%
CN(C)Cc1ccc(O)c(CN(C)C)n1 | x | -5%[7.66 µM] | x
Cc1cccc(C)c1NC(=O)c1cc(S(=O)(=O)N2CCc3ccccc32)cn1C | -9% | x | 19%
Nc1cc(Cl)ccc1N1CCCCCC1 | -7% | 1% | -41%
CCOC(=O)c1c[nH]c2cc(OCC(C)C)c(OCC(C)C)cc2c1=O | -19% | x | 0%
OCC[C@@H]1C[C@@H](O)[C@H](O)[C@@]2(CCc3ccccc3CO2)O1 | -3% | x | -10%
